# An excerpt weighted towards active compounds, which were near 8.8% of everything screened.
# LMNA splice mod: changes lamin A minigene splicing in HeLa cells. HeLa LMNA splicing GFP/RFP minigene ratio, 48 h. Potency, µM (doses to about 46.1 µM), inactives show at the highest dose ratio change, negative = inhibition, actives largely listed as inhibitors. hit rate 0.01% among 200,000; active means well fitted inhibition curve with a large enough effect in the signal ratio, with a control signal flat, not every such curve was filed as active; inconclusive means small, poorly fitted or top-dose-only effect, or effect the other way, or a change in a side signal; the % refers to the signal ratio; further: on the % scale 0 is the no-effect control and ±100 the full control effect
#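 Read-out is the ratio of GFP to DsRed2 object intensity, acquired by 488 nm laser-scanning cytometry on HeLa lamin A-EGFP minigene reporter cells. Compound incubation 48 hrs at 37 °C in Opti-MEM with 2% FBS; DMSO 0.5% final.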
# ALDH1A1 inh: blocks purified human ALDH1A1 activity. P00352. Purified ALDH1A1, NADH fluorescence, propionaldehyde substrate. Potency, µM (highest dose often 75.3 µM), for inactives: at the top dose activity, negative = inhibition, usual class: inhibitors. hit rate 7.3% among 220,000; active means well fitted inhibition curve with a large enough effect, not every such curve was filed as active; inconclusive means small, poorly fitted or top-dose-only effect, or another doubt; inactive means no such curve, though single readings can be large or run the other way;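 further: plate controls were no enzyme wells and a reference inhibitor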
# Target sequence (P00352 whole entry, looked up): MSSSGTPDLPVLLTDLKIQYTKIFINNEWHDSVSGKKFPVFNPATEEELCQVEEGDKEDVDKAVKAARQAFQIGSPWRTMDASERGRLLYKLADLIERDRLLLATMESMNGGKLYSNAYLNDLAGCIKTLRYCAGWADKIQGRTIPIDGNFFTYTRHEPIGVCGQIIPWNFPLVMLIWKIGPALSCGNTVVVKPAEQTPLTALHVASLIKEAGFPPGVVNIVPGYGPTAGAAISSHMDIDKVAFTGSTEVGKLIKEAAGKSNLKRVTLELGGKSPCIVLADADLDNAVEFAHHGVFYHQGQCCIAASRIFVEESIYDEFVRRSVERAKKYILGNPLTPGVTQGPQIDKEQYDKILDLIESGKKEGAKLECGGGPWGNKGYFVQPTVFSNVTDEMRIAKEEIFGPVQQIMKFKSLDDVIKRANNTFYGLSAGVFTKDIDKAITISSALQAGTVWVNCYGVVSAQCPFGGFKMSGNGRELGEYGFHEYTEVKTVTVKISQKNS
# HPGD inh: HPGD (human) dehydrogenase inhibition; P15428; purified HPGD, NADH fluorescence kinetic, PGE2 substrate; Potency, µM, without a hit: at the highest dose activity change, negative = inhibition, most hits filed as inhibitors; hit rate 4.3% among 150,000; AID 894; active means well fitted inhibition curve with a large enough effect, not every such curve was filed as active; inconclusive means small, poorly fitted or top-dose-only effect, or another doubt; inactive means no such curve, though single readings can be large or run the other way; further: on the % scale 0 is the no-effect control and ±100 the full control effect
# Target sequence (P15428 whole entry, looked up): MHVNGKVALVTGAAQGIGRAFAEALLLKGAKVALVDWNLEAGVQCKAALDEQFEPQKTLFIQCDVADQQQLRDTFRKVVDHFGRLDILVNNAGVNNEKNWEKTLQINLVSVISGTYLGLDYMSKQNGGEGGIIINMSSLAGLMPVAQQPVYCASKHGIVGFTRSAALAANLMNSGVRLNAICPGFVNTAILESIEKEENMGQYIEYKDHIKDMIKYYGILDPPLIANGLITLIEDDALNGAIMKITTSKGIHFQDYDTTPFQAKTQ
#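 20 nM HPGD preincubated 15 min at room temperature with compound in 50 mM Tris-HCl pH 8, 0.01% Tween 20. Started with 1 mM NAD+ and 30 uM prostaglandin E2; NADH fluorescence (360/450 nm) read 5 times over 30-s intervals, last minus first.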
# HTT aggregate: reduces HttQ103-GFP aggregates in PC12 cells. Potency, µM (highest dose often 46.1 µM), for inactives: at the top dose activity change, negative = inhibition, actives largely listed as inhibitors. PC12 HttQ103-GFP aggregates, Acumen cytometry, 40 h. hit rate 1.1% among 220,000; further: on the % scale 0 is the no-effect control and ±100 the full control effect; nearly all actives have a fitted effect of over 60% in size
#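 Quantitative HTS on tebufenozide-induced (100 nM) PC12 cells stably expressing polyQ103 Huntingtin exon 1–GFP. Reduction of bright GFP aggregates, detected by laser scanning cytometry after lysis, identified actives across the titration.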
# HTT ATP protect: Huntington cell model cytoprotection by ATP luminescence | PC12 HTT-Q103 induced, cytoprotection, ATP luminescence, 40 h | Potency, µM (doses to about 56.4 µM), inactives show cytoprotection (ATP increase), usual class: activators | hit rate 0.14% among 230,000 | AID 1471; further: % of control where 0% means no effect; nearly all actives have a fitted effect of over 45% in size
#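 Quantitative HTS on tebufenozide-induced (100 nM) PC12 cells expressing HTTQ103 exon 1–GFP; compounds tested as a concentration series; survival measured via cellular ATP.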
# * hit, by the source's call; ? = inconclusive; / = no result shown; ! = a repeat was not active; [ ] = another dose, or the depositor's remark. Unless noted, the call rests on the fitted dose curve; in most records, active means well fitted curve in the direction sought with a large enough effect; inconclusive means small, poorly fitted or top-dose-only effect, or another doubt; inactive means no such curve, though single readings can be large; an effect the other way counts as inactive or inconclusive. Potency means the concentration at half of the fitted maximal effect.
SMILES,LMNA splice mod,ALDH1A1 inh,HPGD inh,HTT aggregate,HTT ATP protect
COc1cccc(OC)c1C(=O)NC(=S)Nc1ccc2c(c1)C(=O)N(C)C2=O,-20%,-16%,?,10%,3%[10 µM]
O=C1C(SCCO)=C(SCCO)C(=O)c2ccccc21,?,18µM*,2.8µM*!,/,-102%
Cc1c(C(=O)OCC(=O)NCc2ccc3c(c2)OCO3)cccc1[N+](=O)[O-],7%,7.9µM*,-15%,11%,51%[0.074 µM]
COC(=O)c1sccc1NC(=O)CN(C)NS(=O)(=O)c1ccc(F)cc1,-4%,1µM*,-3%,-10%,-11%
CC(=O)c1ccc(N2CCN(C(=O)c3ccc4c(=O)n(-c5ccccc5)c(=O)[nH]c4c3)CC2)cc1,?,14µM*,-29%,-1%,-12%[10 µM]
CCN(C(=O)CCc1nc(-c2ccc(OC)cc2)no1)c1cc(OC)ccc1OC,?,-14%,14µM*,?,-19%
O=C(O)c1cccc(Cn2c(Cl)c(/C=N/NC(=O)c3ccccc3)sc2=O)c1,?,0%,-28%,11%,3%
COc1ccc2c(c1)c(CC(=O)NCc1ccc3c(c1)OCO3)c(C)n2C(=O)c1ccc(Cl)cc1,/,0%,-27%,/,-22%
COc1ccc(/C=C/C2=CC(C)(C)NC(=S)N2)cc1OC,0%[9.22 µM],7.9µM*,/,11%,25%
COc1ccc(Cn2nnnc2C(c2ccccc2Cl)N2CCC(C(N)=O)CC2)cc1 (configuration not stated),9%,-1%,-16%,1%,-9%
OCCCNc1ccccc1,/,/,/,-15%,-16%
S=C(Nc1ccc2c(c1)OCO2)N1CCN(Cc2ccco2)CC1,?,12%,/,-3%[9.22 µM],-48%[10 µM]
COc1cc(C(=O)NC(c2ccccc2)c2ccccc2)cc(Cl)c1OC,-10%,2µM*,-2%,-9%,10%[10 µM]
COc1ccc(C2=NN(c3ccccc3)C(=O)/C2=C\c2ccc(O)c(OC)c2)cc1,/,20µM*,/,-12%,?
Cc1ccc(CNC(=O)C(Cc2ccccc2)NS(=O)(=O)c2cccs2)cc1 (configuration not stated),-10%,?,-8%,?,6%
O=C(COC(=O)Cc1ccsc1)NCc1ccccc1,-11%,5%,-4%,30%,18%[1.9 µM]
COc1cnc(SCc2ccc(Cl)cc2Cl)nc1Cl,?,7.1µM*,18µM*,?,-14%
COc1ccc(NC(=O)c2ccco2)cc1NC(=O)c1cccnc1,15%,6%,-11%,3.2µM*,-14%[0.074 µM]
CCCCC(=O)N(C)C,/,?,-5%,/,25%
CC(Oc1ccccc1)C(=O)Nc1nc2c(s1)C(=O)CC(C)(C)C2 (configuration not stated),18%,14µM*,-24%,4%,2%
Cc1ccc(S(=O)(=O)Cc2ccc(C(=O)N3CCc4ccccc4C3)o2)cc1,1%,1%,-16%,-6%,6%
O=C(Cc1nc2ccccc2[nH]1)c1ccc([N+](=O)[O-])cc1,/,18µM*,/,1%[9.22 µM],-6%[10 µM]
CCN(CC)c1ccc(/C=N/N2CCN(Cc3ccccc3)CC2)cc1,21%[46 µM],7.9µM*,/,3%,-97%
CCOc1ccc(/C=C/C2=CC(C)(C)NC(=S)N2)cc1,/,13µM*,/,20%,/
CN(C(=O)Cn1cc(S(=O)(=O)Cc2ccccc2Cl)c2ccccc21)c1ccccc1,-4%[46 µM],/,/,/,/
SMILES,LMNA splice mod,ALDH1A1 inh,HPGD inh,HTT aggregate,HTT ATP protect
CCN(CC)S(=O)(=O)c1ccc(C(=O)N2CCCCC2)cc1,0%,-15%,4µM*,7%,-2%
Nc1nc(Cl)nc2c1ncn2[C@@H]1O[C@H](CO)[C@H](O)[C@H]1O,?,-6%,-8%,/,/
CCN(CC)S(=O)(=O)c1ccc(N2CCOCC2)c(NC(=O)CNCCc2ccccc2)c1,/,11µM*,/,9%[9.22 µM],0%[10 µM]
CNC(=O)[C@H]1O[C@H](n2cnc3c(NCc4cccc(I)c4)ncnc32)[C@@H](O)[C@@H]1O,/,-3%,-8%,/,-8%
Cc1oc(-c2ccc3c(c2)OCCO3)cc1C(=O)NC(CCC(=O)O)C(=O)O (configuration not stated),8%,7.9µM*,14µM*,-3%,2%
COC(=O)c1c(NC(=S)NN2CCN(C)CC2)sc2c1CCC(C)C2 (configuration not stated),?,?,/,1%[9.22 µM],20%[10 µM]
CSc1nncc(/C(C)=N\Nc2cccc(C)c2)n1,9%,8.9µM*,-13%,17%,1%
CCCC(=O)c1ccc(N2CCCCC2)c(F)c1,1%[46 µM],-11%,/,11%[9.22 µM],14%[10 µM]
NC1=NC(=O)CC(C(=O)NCCc2ccccc2)S1 (configuration not stated),14%,13µM*,6%,-2%,-3%[10 µM]
Cc1cc(=O)oc2cc(O)ccc12,?,?,?,8%[20.6 µM],5.6µM*
C[N+]1(NCC[N@@+]2(C)CCc3ccccc3C2)CCCCC1,/,17%[13.5 µM],-9%,/,-5%[10 µM]
COCCCn1c(SCC(=O)n2c(C)c(C)c3ccccc32)nnc1-c1ccoc1C,-11%,25µM*,-11%,-4%,-21%[10 µM]
O=C(CCl)Nc1ccccc1Sc1ccc(Cl)cc1,?,4µM*,-11%,-9%,-3%
CCOc1ccc(-c2nc(S(=O)(=O)c3ccccc3)c(N3CCOCC3)o2)cc1,?,-14%,/,18%,-26%
O=C(NNc1ccc(Cl)nn1)c1ccc(Cl)cc1,-11%,4%,2%,12%,/
C[C@H](Br)C(=O)Nc1ccc(C(=O)O)c(O)c1,/,-5%[13.5 µM],-8%,/,-11%[10 µM]
CCN(CC)S(=O)(=O)c1ccc(C(=O)Nc2nnc(NC(=S)Nc3ccccc3)s2)cc1,/,/,/,9%[9.22 µM],28%[10 µM]
CN(C)CCCNC(=S)Nc1ccc(-c2ccccc2)cc1,/,?,/,0%[9.22 µM],9%[10 µM]
COc1cccc2c3c(c(=O)[nH]c12)CCC(C)(C)O3,-9%,5%,16µM*,-12%,-9%
N=c1scc(-c2ccccc2)n1/N=C/c1ccco1,-3%,22µM*,-27%,3%,-15%[10 µM]
CCC(Sc1nc2nccnc2c(=O)n1Cc1ccc(F)cc1)C(=O)NC1CCCCC1 (configuration not stated),7%[46 µM],/,/,/,/
C[C@]12CCC(O)CC1CCC1C2CC[C@]2(C)C(c3cc(C(F)(F)F)n[nH]3)CCC12 (some centres not stated),/,/,/,20%[9.22 µM],-34%[10 µM]
O=C(NNS(=O)(=O)c1ccccc1)c1cccnc1,/,8%[13.5 µM],-7%,-10%[9.22 µM],-3%[10 µM]
Cc1ccc(NC(=O)N2CCC(n3c(C)nc4cccnc43)CC2)c(Cl)c1,5%[46 µM],/,/,/,/
Cc1ccc(NS(=O)(=O)c2cc(NC(=O)C(C)Oc3ccccc3)ccc2C)c(C)c1 (configuration not stated),?,13%,-15%,5%,-9%[10 µM]

# Source: PubChem (National Center for Advancing Translational Sciences (NCATS))
